Data from ChEMBL document CHEMBL3988442, “University of Dundee, Small-Polar-MMV Screening Library” (2021).
For some of these results: Measured potencies and affinities stand elsewhere.

How the values were obtained:
Set-up in all cases: scale not given: direction of the effect not stated beside the values
[1] = target: Protein translocase subunit SecA (Escherichia coli (strain K12)) (UniProt P10408); assay: Assay to Identify E. coli SecA ATPase Inhibitors; type: functional; conditions: 30 µM
[2] = target: T1, Ubiquitin-activating enzyme e1, putative (Leishmania donovani (strain BPK282A1)) (UniProt E9BSI1); assay: Leishmania donovani Ubiquitin Activating Enzyme (LdE1); type: functional; conditions: 30 µM
T1 sequence (whole entry): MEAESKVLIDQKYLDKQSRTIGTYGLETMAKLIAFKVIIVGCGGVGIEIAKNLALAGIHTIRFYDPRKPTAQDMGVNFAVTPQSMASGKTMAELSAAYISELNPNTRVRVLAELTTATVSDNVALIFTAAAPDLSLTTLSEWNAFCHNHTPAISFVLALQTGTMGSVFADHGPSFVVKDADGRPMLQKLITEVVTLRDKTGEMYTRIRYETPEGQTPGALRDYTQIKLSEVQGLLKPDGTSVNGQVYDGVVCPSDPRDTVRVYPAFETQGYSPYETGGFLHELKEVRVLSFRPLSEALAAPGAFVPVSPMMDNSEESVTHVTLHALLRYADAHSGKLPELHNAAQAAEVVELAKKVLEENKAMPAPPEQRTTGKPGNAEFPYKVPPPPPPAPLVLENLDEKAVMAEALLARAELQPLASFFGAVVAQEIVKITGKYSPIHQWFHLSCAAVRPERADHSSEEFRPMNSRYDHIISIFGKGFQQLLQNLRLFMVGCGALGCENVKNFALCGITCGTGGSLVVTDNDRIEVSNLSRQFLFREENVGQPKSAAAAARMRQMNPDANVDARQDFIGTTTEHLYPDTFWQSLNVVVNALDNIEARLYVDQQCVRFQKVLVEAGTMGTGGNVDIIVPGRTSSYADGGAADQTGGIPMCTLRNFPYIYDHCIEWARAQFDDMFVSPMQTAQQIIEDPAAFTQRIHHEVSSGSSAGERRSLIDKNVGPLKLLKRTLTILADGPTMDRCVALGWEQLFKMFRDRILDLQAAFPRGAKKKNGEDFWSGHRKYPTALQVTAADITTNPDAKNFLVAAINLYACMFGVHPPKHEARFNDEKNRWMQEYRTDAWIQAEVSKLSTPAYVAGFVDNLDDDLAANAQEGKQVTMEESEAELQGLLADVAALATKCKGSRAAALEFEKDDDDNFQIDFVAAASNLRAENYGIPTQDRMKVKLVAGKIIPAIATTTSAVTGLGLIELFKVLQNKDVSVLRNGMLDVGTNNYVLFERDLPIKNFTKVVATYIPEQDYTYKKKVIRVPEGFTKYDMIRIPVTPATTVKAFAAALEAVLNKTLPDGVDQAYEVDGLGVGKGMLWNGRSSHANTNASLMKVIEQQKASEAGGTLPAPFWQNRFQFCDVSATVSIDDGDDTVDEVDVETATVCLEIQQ

[3] = target: AMP-activated protein kinase, AMPK (Homo sapiens) (UniProt P54646+O43741+P54619+Q9UGJ0+Q9Y478+Q13131+Q9UGI9); assay: AMP-dependent Kinase enzyme assay. An in vitro enzyme assay that detects ADP turnover that is directly proportional to AMPK activity. This uses naive AMPK that is activated during the assay with MK-8722; type: functional; conditions: 30 µM
[4] = target: Sialic acid-binding Ig-like lectin 9 (Homo sapiens) (UniProt Q9Y336); assay: Hs-Siglec9 ALPHAscreen SOP 20170721; conditions: 10 µM
Trypanosoma cruzi = assay: Trypanosoma cruzi phosphomannomutase and mannose-1-phosphate guanylyltransferase assay; type: functional; conditions: 10 µM
[5] = target: T2, Arginase-2, mitochondrial (Homo sapiens) (UniProt P78540); assay: in vitro enzyme assay to detect the production of urea directly proportional to the activity of Arginase II; type: functional; conditions: 33.3 µM; further: in the data most compounds retested in dose-response had high values
T2 sequence (whole entry): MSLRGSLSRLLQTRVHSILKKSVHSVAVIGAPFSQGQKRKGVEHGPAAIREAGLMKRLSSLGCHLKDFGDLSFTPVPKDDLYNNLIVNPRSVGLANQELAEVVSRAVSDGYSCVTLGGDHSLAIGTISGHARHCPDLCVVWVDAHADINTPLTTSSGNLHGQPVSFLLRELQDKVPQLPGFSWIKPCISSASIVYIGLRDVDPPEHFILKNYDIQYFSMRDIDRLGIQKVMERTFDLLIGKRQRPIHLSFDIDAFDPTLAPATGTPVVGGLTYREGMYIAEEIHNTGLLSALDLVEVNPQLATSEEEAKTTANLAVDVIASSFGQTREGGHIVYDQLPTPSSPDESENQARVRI

[6] = target: T3, Proteasome subunit beta (Trypanosoma cruzi) (UniProt O96673); assay: Trypanosoma cruzi proteasome chymotrypsin-like activity (TcProtChymo) assay.; further: in the data most compounds retested in dose-response had high values; type: functional; conditions: 9.37 µM
T3 sequence (whole entry): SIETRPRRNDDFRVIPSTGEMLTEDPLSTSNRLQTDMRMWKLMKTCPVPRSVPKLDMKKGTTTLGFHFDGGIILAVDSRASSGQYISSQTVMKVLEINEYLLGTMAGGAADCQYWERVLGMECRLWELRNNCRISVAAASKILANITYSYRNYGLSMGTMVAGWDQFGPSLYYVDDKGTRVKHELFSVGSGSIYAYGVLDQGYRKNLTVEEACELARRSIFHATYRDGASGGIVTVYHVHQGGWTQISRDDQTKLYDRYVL

Homo sapiens = species: Homo sapiens; assay: To identify inhibition of the IFN signalling (Jak-Stat) pathway via expression of an eGFP reporter gene under the control of an IFN-stimulated response element (ISRE) containing MxA promoter.; type: functional; conditions: 30 µM
[7] = target: T4, Tyrosyl-tRNA synthetase, putative (Trypanosoma cruzi (strain CL Brener)) (UniProt Q4DSP6); assay: Trypanosoma cruzi tyrosyl tRNA synthetase (TcYRS) _High Tyrosine SOP; type: functional; conditions: 30 µM; further: in the data most compounds retested in dose-response had high values
T4 sequence (whole entry): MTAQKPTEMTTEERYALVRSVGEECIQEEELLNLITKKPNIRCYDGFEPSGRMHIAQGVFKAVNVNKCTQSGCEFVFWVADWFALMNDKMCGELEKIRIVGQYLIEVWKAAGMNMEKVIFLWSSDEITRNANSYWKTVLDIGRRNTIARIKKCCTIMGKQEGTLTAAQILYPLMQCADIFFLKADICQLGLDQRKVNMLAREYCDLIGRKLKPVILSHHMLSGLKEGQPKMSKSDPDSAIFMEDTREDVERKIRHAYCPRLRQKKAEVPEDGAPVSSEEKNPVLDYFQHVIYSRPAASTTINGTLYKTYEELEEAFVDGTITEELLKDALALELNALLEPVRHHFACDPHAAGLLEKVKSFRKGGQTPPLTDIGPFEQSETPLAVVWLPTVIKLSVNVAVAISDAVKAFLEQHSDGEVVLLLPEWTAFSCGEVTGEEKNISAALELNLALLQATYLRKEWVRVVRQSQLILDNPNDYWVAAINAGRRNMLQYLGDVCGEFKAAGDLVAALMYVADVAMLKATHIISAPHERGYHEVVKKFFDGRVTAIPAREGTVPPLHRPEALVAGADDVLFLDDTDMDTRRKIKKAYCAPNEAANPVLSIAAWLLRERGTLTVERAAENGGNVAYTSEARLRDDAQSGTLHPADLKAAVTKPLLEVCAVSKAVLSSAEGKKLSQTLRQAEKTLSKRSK

[8] = target: T4, Tyrosyl-tRNA synthetase, putative (Trypanosoma cruzi (strain CL Brener)); assay: Trypanosoma cruzi tyrosyl tRNA synthetase (TcYRS) SOP; type: functional; conditions: 30 µM
[9] = target: Chromo domain-containing protein 1 (Saccharomyces cerevisiae (strain ATCC 204508 / S288c) (Baker's yeast)) (UniProt P32657); assay: ScCHD-1 Enzyme Inhibition Assay; type: functional; conditions: 30 µM; further: in the data most compounds retested in dose-response had high values
Chromo domain-containing protein 1 (Saccharomyces cerevisiae (strain ATCC 204508 / S288c) (Baker's yeast)), sequence (P32657 whole entry, the tested form may be a part): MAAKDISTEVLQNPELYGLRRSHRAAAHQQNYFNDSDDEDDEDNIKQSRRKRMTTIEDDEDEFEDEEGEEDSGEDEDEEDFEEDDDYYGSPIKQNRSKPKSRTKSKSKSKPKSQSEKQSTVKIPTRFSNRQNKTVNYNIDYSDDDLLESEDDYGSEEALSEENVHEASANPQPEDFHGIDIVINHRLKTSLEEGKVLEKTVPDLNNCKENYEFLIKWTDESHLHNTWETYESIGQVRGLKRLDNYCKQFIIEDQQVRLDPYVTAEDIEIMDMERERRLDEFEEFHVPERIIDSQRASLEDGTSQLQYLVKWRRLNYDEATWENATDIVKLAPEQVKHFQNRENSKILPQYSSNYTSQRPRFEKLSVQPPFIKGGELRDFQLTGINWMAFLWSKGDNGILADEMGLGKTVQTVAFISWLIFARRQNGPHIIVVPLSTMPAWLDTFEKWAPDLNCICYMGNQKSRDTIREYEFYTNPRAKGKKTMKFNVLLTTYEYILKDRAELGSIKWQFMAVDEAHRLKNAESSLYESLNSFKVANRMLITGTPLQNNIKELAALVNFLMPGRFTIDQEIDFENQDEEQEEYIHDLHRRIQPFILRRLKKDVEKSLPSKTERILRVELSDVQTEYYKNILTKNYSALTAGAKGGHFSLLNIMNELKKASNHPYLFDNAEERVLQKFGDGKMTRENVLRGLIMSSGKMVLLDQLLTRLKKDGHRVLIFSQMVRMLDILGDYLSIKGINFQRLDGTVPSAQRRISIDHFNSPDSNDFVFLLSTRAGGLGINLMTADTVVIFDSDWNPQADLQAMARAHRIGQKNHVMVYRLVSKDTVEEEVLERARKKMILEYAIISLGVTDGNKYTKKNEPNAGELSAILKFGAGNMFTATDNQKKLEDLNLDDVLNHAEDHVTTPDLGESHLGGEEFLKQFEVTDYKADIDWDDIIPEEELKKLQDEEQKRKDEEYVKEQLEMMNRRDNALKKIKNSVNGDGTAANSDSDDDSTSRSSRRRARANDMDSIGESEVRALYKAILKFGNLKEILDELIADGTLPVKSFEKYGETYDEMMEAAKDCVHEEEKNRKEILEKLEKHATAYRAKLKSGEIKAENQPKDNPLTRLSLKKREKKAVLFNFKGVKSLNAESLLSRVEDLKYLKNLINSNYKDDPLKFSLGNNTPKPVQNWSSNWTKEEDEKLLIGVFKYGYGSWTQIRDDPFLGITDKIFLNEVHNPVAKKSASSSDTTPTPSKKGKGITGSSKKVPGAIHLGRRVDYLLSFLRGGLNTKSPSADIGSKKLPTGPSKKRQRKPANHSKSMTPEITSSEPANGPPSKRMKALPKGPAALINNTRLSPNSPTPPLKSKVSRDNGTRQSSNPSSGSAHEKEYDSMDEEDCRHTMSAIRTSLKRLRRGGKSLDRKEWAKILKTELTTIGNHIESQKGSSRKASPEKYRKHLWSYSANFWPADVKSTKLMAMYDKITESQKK

Sialic acid-binding Ig-like lectin 9 (Homo sapiens), sequence (Q9Y336 whole entry): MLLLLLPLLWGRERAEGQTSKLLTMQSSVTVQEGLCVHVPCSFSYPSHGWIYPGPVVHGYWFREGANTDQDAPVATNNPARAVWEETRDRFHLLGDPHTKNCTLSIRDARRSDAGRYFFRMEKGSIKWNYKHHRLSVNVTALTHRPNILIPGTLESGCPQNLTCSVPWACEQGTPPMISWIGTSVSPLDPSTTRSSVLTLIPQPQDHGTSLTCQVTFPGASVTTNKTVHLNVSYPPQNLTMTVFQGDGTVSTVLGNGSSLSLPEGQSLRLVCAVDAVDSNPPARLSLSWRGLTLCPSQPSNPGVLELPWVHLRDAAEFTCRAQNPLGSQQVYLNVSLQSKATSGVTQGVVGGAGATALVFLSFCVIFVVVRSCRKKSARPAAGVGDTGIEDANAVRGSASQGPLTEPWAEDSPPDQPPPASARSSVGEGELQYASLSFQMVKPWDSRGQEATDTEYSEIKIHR
Protein translocase subunit SecA (Escherichia coli (strain K12)), sequence (P10408 whole entry): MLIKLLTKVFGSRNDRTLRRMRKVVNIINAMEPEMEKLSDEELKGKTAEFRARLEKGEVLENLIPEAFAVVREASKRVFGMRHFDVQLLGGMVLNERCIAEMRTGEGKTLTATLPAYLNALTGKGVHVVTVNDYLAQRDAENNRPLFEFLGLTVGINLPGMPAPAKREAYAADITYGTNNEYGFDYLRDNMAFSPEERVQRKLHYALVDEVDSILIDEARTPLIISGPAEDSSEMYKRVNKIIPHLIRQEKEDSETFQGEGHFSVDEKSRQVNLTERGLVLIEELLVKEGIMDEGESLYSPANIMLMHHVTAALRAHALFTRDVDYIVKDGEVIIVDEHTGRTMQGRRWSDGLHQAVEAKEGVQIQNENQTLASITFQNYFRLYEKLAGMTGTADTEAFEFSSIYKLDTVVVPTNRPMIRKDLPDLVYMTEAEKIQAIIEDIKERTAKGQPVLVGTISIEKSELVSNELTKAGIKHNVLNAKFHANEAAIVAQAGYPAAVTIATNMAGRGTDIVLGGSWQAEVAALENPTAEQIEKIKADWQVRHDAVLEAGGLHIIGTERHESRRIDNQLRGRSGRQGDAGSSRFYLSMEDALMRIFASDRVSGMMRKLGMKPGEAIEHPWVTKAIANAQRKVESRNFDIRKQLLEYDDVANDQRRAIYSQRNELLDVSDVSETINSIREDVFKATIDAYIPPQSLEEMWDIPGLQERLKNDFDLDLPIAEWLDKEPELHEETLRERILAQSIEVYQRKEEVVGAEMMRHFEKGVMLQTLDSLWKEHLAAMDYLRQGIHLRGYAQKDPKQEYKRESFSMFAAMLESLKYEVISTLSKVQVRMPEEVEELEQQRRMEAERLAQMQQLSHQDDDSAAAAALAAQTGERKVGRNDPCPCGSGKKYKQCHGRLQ

SMILES	Percent Effect [1]	Percent Effect [2]	Percent Effect [3]	Percent Effect [4]	Percent Effect (Trypanosoma cruzi)	Percent Effect [5]	Percent Effect [6]	Percent Effect (Homo sapiens)	Percent Effect [7]	Percent Effect [8]	Percent Effect [9]
CN(C)CC(=O)N1Cc2nc(C(=O)NCc3ccncc3)oc2C1	-0.101%	13.3%	-4.75%	4%	3.86%	-49.3%	14.4%	-9.53%	0%	20%	-6.75%
CC(=O)N1CCCC1c1nccc(C)n1 (stereo not drawn)	-4.82%	8%	9.75%	7.48%	-0.984%	3.5%	4.67%	3.01%	3.19%	11.5%	-1.52%
CCc1nc(CN(CC(N)=O)C(C)C)cs1	-2.67%	17.7%	0.603%	3.91%	1.23%	-1.14%	7.78%	7.33%	10.3%	21.5%	-2.93%
CS(=O)(=O)N1CCN(CC(O)COc2ccc(F)cc2)CC1 (stereo not drawn)	-0.431%	10.4%	2.55%	-2.66%	-4.02%	0.632%	11.4%	26.8%	2.86%	21.2%	-16.1%
Cc1nn(C)c(C)c1C1CCCN1Cc1cccc(C(N)=O)c1 (stereo not drawn)	2.51%	0%	-3.2%	12.2%	-4.63%	3.04%	9.26%	8.29%	2.46%	-1.27%	0.624%
CCc1nc(C2CCCN2Cc2nc3ccccc3o2)no1 (stereo not drawn)	-0.183%	2.6%	6.37%	9.09%	1.67%	2.74%	2.67%	-1.25%	-2.86%	0%	2.53%
N#Cc1ccccc1N1CCCN(C(=O)CCc2nccs2)CC1	-2.01%	12.7%	-0.172%	4.85%	-4.25%	5.7%	3.36%	17.5%	3.45%	11.4%	-6.41%
CC(=O)Nc1nc(C(=O)N2CCCC2c2ccccc2C)cs1 (stereo not drawn)	-3.82%	10.4%	8.63%	1.33%	-8.24%	4.27%	3.21%	31.4%	5.83%	9.76%	-5.39%
